The whole screen tested about 2,200 compounds, of which about 1,300 (59%) were called active. How the calls were made is not given here. So high a share suggests a set chosen from earlier hits. The list is a sample of the results. Measured potencies and affinities stand elsewhere.
Assay: THP-1 cell cytotoxicity, dose response, cytotoxicity control for Salmonella PhoP regulon inhibitors, S. typhimurium screen hits (AID 2253)
Details: THP-1 viability, CellTiter-Glo luminescence, 72 h; series mostly up to 50 µM; viability: at the top concentration

Structure (SMILES)	viability
CC1(C)CC(=O)C(/C=N/c2ncccc2C(=O)O)=C(O)C1	91% (inactive)
O=C(NC(CO)C(O)c1ccc([N+](=O)[O-])cc1)C(Cl)Cl (centres undefined)	83.4% (inactive)
Cc1ccc(-n2c(C)cc(-c3csc(N)n3)c2C)cc1	96.6% (inactive)
Cc1cc(-c2csc(N)n2)c(C)n1C	103% (inactive)
Cc1ccccc1NC(=O)c1ccc(-n2cncn2)nc1	92.5% (inactive)
O=C1C(c2ccc(F)cc2)N(Cc2ccc3c(c2)OCO3)C(=O)CN1C1CCCCCC1 (centres undefined)	93% (inactive)
C/C(=N\n1nnnc1Nc1ccccc1)c1ccc(N)cc1	93.7% (inactive)
Nc1ccc(Nc2ccccc2)c(Cl)c1	92.2% (inactive)
CCn1cc(C(=O)O)c(=O)c2cc(F)c(N3CCN(C(=S)NC(=O)c4ccccc4Cl)CC3)cc21	98.7% (inactive)
CSCCC(NC(=O)c1cccc(C)c1)C(=O)OCC(=O)NC(=O)c1cccn1C (centres undefined)	94.9% (inactive)
COc1ccc(Cl)cc1-c1nc(SCC(N)=O)n[nH]1	91.2% (inactive)
CC(=O)Nc1ccc(OC(=O)c2cccnc2)cc1	81.9% (inactive)
COC(=O)c1sccc1NC(=O)c1cccnc1	94.4% (inactive)
CC(=O)Nc1ccc(C(=O)Nc2nc(-c3cc(C)n(Cc4ccccc4)c3C)cs2)cc1	98% (inactive)
Cc1cc(-c2csc(NC(=O)c3ccc(S(=O)(=O)N(C)C)cc3)n2)c(C)n1-c1ccccc1	106% (inactive)
O=C(/C=C/c1ccco1)N/C(=C\c1ccccc1)C(=O)NCCc1nc2ccccc2[nH]1	81.4% (inactive)
Cc1ccc2c(CN3CCC(C)CC3)cc(=O)oc2c1	94.1% (inactive)
N#Cc1nc(-c2ccco2)oc1NCCCN1CCOCC1	108% (inactive)
N#CC1=C(N)SC(N)=C(C#N)C1c1ccc([N+](=O)[O-])cc1	101% (inactive)
CC1CCCCN1CCNS(=O)(=O)c1ccc2c(c1)oc(=O)n2C (centres undefined)	100% (inactive)
Cn1nnnc1SCC(=O)NC1CCCCC1	88% (inactive)
CC1(C)CC(=O)C2=C(C1)N(Cc1ccccc1)C(=O)C2(O)C(F)(F)F (centres undefined)	93.4% (inactive)

Structure (SMILES)	viability
C/C(=N/Nc1nc(-c2ccc(Cl)cc2)cs1)c1cccs1	86.8% [at 12.5 µM] (inactive)
CCc1c(C)c2cc(Cl)c(O)c(CN3CCCCC3)c2oc1=O	100% (inactive)
O=C(CCc1ccccc1)Nc1nc2ccc(S(=O)(=O)N3CCOCC3)cc2s1	85.6% [at 25 µM] (inactive)
O=C(NCc1cn2ccsc2n1)Nc1ccc(Cl)cc1	81.7% (inactive)
COc1ccccc1CNc1nc2nc(C)c(C)c(=O)n2[nH]1	95.3% (inactive)
O=C(c1cnsn1)N1CCN(c2ccccc2)CC1	81.3% (inactive)
O=C1CC(c2ccccc2)n2nc(NC(=O)c3ccccc3)nc2N1 (centres undefined)	89.1% (inactive)
Cc1nc(N2CCN(c3ccccc3)CC2)nc2c1C(=O)CC(C)C2 (centres undefined)	91.5% (inactive)
CCC(CC)NC(=O)COC(=O)c1ccc(OCC(=O)Nc2ccccc2OC)c(OC)c1	89.9% (inactive)
Cc1ccc(CNC(=O)Nc2cccs2)cc1	92.3% (inactive)
CCn1c(=O)c(=O)[nH]c2cc(C(=O)NCC3CCCCC3)ccc21	94% (inactive)
O=C1c2ccccc2C(=O)N1c1cccc(-c2csc(Nc3ccc4c(c3)OCO4)n2)c1	98.5% (inactive)
Oc1ccc(Nc2nc(-c3cccs3)cs2)cc1	93.4% (inactive)
c1ccc2[nH]c(CSc3nccs3)nc2c1	84.4% (inactive)
Cc1nn2c(=O)cc(CSc3nc4ccccc4[nH]3)nc2s1	97.9% (inactive)
Cn1c(COc2ccccc2)nnc1SCc1nc2ccccc2[nH]1	95.2% (inactive)
O=C1NC(=O)C(=C2CCCCCC2)S1	90.7% (inactive)
Cc1ncoc1C(=O)Nc1cccc(Cl)c1	99.8% (inactive)
CS(=O)(=O)c1ccc([C@@H](O)[C@@H](CF)NC(=O)C(Cl)Cl)cc1	93% (inactive)
CC(=O)C1=C(C)Nc2ncnn2C1c1ccccc1OCc1ccccc1 (centres undefined)	84.5% (inactive)
COC(=O)CN1C(c2ccc(OC)cc2)=Nc2ccc(Cl)cc2C1c1ccccc1 (centres undefined)	80.7% (inactive)
O=C(c1ccccc1)c1nc2ccccc2n(CCCn2c(=O)c(C(=O)c3ccccc3)nc3ccccc32)c1=O	95% (inactive)

— PubChem BioAssay AID2253 (Southern Research Specialized Biocontainment Screening …, 2010)
